Assay results reported in PubChem BioAssay (NCATS).
Records with an inconclusive call do not appear. Active and inactive are the calls of the source. Calls follow the shape of the dose curve; as a rule, active = well fitted cell-killing curve with a large enough effect; inconclusive = small, poorly fitted or top-dose-only effect; inactive = no such curve, though single readings can be large or run the other way.

assay: qHTS of pediatric cancer cell lines to identify multiple opportunities for drug repurposing: Primary screen for OHS-50 cells (AID 1347103); settings: OHS-50 osteosarcoma viability, CellTiter-Glo luminescence, 48 h; series mostly up to 57.3 µM; also: nearly all actives have a fitted effect of over 40% in size
Description: Drug repurposing or repositioning has been offered as a strategy for drug development in oncology programs. This approach has special potential for childhood cancers and other rare or orphan diseases, where the expected return on new drug development has been a disincentive to pharmaceuticals.
In this project we exploit the poly-pharmacology of drugs to discover new indications via phenotypic screening of a panel of 19 well-characterized cell lines derived from solid tumors seen in children and adolescents. The goal is to identify approved drugs with previously unrecognized anticancer properties that has the potential to reveal new mechanisms and biological processes involved in carcinogenesis or drug resistance. We employed a titration-based paradigm (quantitative high-throughput screening or qHTS), where all compounds were tested at multiple concentrations for their effect on cell viability. Concentration-response curves (CRCs) were derived directly from the primary screen, and both potency and efficacy values were used to identify compounds with robust bioactivity profiles. We screened the NIH Chemical Genomics Center (NCGC) Pharmaceutical Collection (NPC) and Mechanism Interrogation Plate (MIPE) small molecule collections of approved and investigational compounds against these cell lines; and measured metabolically active cells after 48 hours of compound treatment as a proxy for cell viability.
Assay Submitter: Nathalia J. Martinez, National Center for Advancing Translational Sciences, National Institutes of Health, Rockville, MD, USA; email: natalia.martinez@nih.gov
[1] Shen, M et al. Quantitative high-throughput phenotypic screening of pediatric cancer cell lines identifies multiple opportunities for drug repurposing. Oncotarget 2017 Dec 19;9(4):4758-4772. PMID 29435139.
The cells were obtained from University of North Carolina (UNC), Pediatric Preclinical Testing Program (PPT), and Coriell Institute (CI).
qHTS cell viability assay:
Cells were assayed in growth media at a density of 500-1,000 cells/well. Five microliters of cells were dispensed into 1,536-well, white, solid-bottom, TC-treated plates (Greiner Bio One) using a multidrop dispenser and incubated at 37 degrees C, 5% CO2, under a humidified atmosphere for 5 hours. Twenty-three nanoliters of compounds and controls (neutral control DMSO or positive control bortezomib at final concentration of 2.3 µM) were subsequently transferred by Kalypsys pintool. For primary screens, the MIPE collection was tested at 11-point dilutions (final concentrations range from 0.78 nM to 46 µM) and the NPC collection at 8-point dilutions (final concentrations range from 0.59 nM to 46 µM). Compounds tested in follow-up screens were assayed at 11-point dilutions. Cells were incubated for 48 hours, followed by addition of 3 µL of CellTiter-Glo (Promega). After a 15 min incubation at room temperature, samples were analyzed for luminescence intensity using a ViewLux High-throughput CCD imager equipped with clear filters.

Compound | outcome | activity change, negative = cytotoxic
O=C(O)c1ccc[n+]([O-])c1 | inactive | –
CN[C@@H]1[C@@H](O)[C@@H](O[C@@H]2[C@H](O)[C@H](O[C@H]3OC(CN)=CC[C@H]3N)[C@@H](N)C[C@H]2N)OCC1(C)O (stereo not given in full) | inactive | –
O=C(NCCCN1CCOCC1)c1ccc(Cl)cc1 | inactive | –
NC(=O)CC[C@@H](N)C(=O)O | inactive | –
CC1CC(OC(=O)c2ccccc2O)CC(C)(C)C1 (stereo not given) | inactive | –
CC1(C)[C@@H](OC(=O)CCC(=O)O)CC[C@]2(C)[C@H]3C(=O)C=C4[C@@H]5C[C@@](C)(C(=O)O)CC[C@]5(C)CC[C@@]4(C)[C@]3(C)CC[C@@H]12 | inactive | –
CC(=O)OC[C@H]1O[C@@](COC(C)=O)(O[C@H]2O[C@H](COC(C)=O)[C@@H](OC(C)=O)[C@H](OC(C)=O)[C@H]2OC(C)=O)[C@@H](OC(C)=O)[C@@H]1OC(C)=O | inactive | –
Cc1ccsc1/C=C/C1=NCCCN1C | inactive | –
CC(=O)Nc1ccc(C(=O)O)cc1 | inactive | –
Nc1c2c(nc3c1CCC3)CCCC2 | inactive | –
CCN[C@H]1CN(CCCOC)S(=O)(=O)c2sc(S(N)(=O)=O)cc21 | inactive | –
COC(=O)c1cccnc1 | inactive | –
O=c1[nH]c(=O)c2ccccc2o1 | inactive | –
O=C(O)Cc1cn(-c2ccccc2)nc1-c1ccc(Cl)cc1 | inactive | –
CN[C@@H]1[C@H](O)[C@H](NC)[C@H]2O[C@@]3(O)C(=O)C[C@@H](C)O[C@H]3O[C@@H]2[C@H]1O | inactive | –
C[C@@H]1CCC[C@H](C)N1 | inactive | –
Cc1cc(NC(=O)C2=C(O)c3ccccc3S(=O)(=O)N2C)no1 | inactive | –
CC(=O)Nc1ccccc1 | inactive | –
CC(C)=CCC/C(C)=C/CO | inactive | –
CCOC(=O)[C@H](CCc1ccccc1)N[C@@H](C)C(=O)N1CCC[C@H]1C(=O)O | inactive | –

Compound | outcome | activity change, negative = cytotoxic
NS(=O)(=O)c1ccc(NC(=O)CCC(=O)O)cc1 | inactive | –
CC[N+](C)(CC)CCOC(=O)C1c2ccccc2Oc2ccccc21 | inactive | –
CCCCCC(N)=O | inactive | –
O[C@@H]1CO[C@H]2[C@@H]1OC[C@@H]2O | inactive | –
COc1cc(O)cc(O)c1 | inactive | –
O=C1CC[C@@H](C(=O)O)N1 | inactive | –
N[C@@H](Cc1ccc(O)cc1)C(=O)O | – | 9.85% [at 11.5 µM] (inactive)
COc1ccccc1OC(=O)Oc1ccccc1OC | inactive | –
Cc1cccc(Nc2ccccc2C(=O)O)c1C | inactive | –
CCCCCCCCCCCCCCCCC(C(=O)O)C(O)(CC(=O)O)C(=O)O (stereo not given) | inactive | –
CC(C)CCCC(C)CCCC(C)CCCCC(C)CCCC(C)CCCC(C)C (stereo not given) | inactive | –
CC(C)(C)NCC(O)COc1cccc2c1CCC(=O)N2 (stereo not given) | inactive | –
O=C(O)Cn1c(C(=O)Nc2nc(-c3ccccc3Cl)cs2)cc2ccccc21 | inactive | –
Cc1ccccc1N=Nc1ccc(N=Nc2c(O)ccc3ccccc23)c(C)c1 | inactive | –
Cc1cccc(C(=O)O)c1O | inactive | –
OCCN1C[C@H](O)[C@@H](O)[C@H](O)[C@H]1CO | inactive | –
C[C@H]1COc2c(C3(N)CC3)c(F)cc3c(=O)c(C(=O)O)cn1c23 | inactive | –
O=C1c2cccc(O)c2C(=O)c2c(O)cccc21 | inactive | –
COC(=O)N/N=C/c1c[n+]([O-])c2ccccc2[n+]1[O-] | inactive | –
CC(=O)NCc1c(I)c(NC(C)=O)c(I)c(C(=O)O)c1I | inactive | –
